# Screening results from PubChem BioAssay.
# TWEAK Fn14 block: inhibitors of TWEAK-Fn14 signaling, primary screen, luciferase reporter cells, uHTS | TWEAK-stimulated Fn14 reporter cells, luciferase luminescence, 8 h | inhibition, % at 10 µM | hit rate 2% among 360,000 | AID 1159606, 2016; in the data active = inhibition above about 50%
# KKLEB tox: cytotoxicity in KKLEB CF airway cells, primary screen, cytotoxicity control for CF NF-kB inhibitor project, cell-based, uHTS, fluorescence assay plates; KKLEB CF airway cells viability, ATPlite luminescence, overnight; active compounds read low; cells stimulated with P. aeruginosa culture filtrate; activity change (cytotoxicity), % at 5 µM; hit rate 0.36% among 360,000;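 active = corrected activity change at or below -50% at 5 µM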
# Peg3 prom inh: Peg3 promoter-driven luciferase inhibitors, primary screen, cell-based, HeLa, luciferase luminescence; HeLa PEG-Prom luciferase reporter, overnight; inhibition, % at 20 µM; hit rate 1.7% among 360,000;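 active = inhibition of at least 50% at 20 µM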
# CF NFkB inh: inhibitors of PAF-induced NF-kB signaling, primary screen, cell-based, GFP fluorescence, uHTS | AID 588850, 2011 | inhibition, % at 5 µM | KKLEB NF-kB-GFP reporter, GFP fluorescence overnight | hit rate 0.86% among 360,000;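 active = at least 50% inhibition at 5 µM, scaled per plate between neutral and stimulator controls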;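 note: PAF is a Pseudomonas aeruginosa culture filtrate used as stimulus; plate controls were PAF-stimulated DMSO wells for no effect and unstimulated DMSO wells for full effect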
# HIF-2a inh: HIF-2a reporter inhibitors, primary screen, luminescence, 786-0 RCC cells; 786-0 RCC cells HIF-2a reporter, luciferase luminescence, overnight; inhibition, % at 18.8 µM; hit rate 0.72% among 360,000;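 active = inhibition of the luminescence signal of 40% or more relative to plate controls, in a single-dose primary screen at 18.75 µM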
# TROY NFkB inh: inhibitors of TROY-driven NF-kB signaling, primary screen, Q293 LMP1-TROYcd cells, NF-kB luciferase, uHTS | Q293 LMP1-TROYcd NF-kB luciferase reporter, 4 h | inhibition, % at 10 µM | hit rate 0.98% among 360,000;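 active = compounds whose plate-normalised and pattern-corrected inhibition of the luciferase reporter signal at the single screening dose is 50% or more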
# * hit, by the source's call; nt = no result given. Sampled rows, rich in hits. Any-hit rate of the full collection: about 4%.
SMILES,TWEAK Fn14 block,KKLEB tox,Peg3 prom inh,CF NFkB inh,HIF-2a inh,TROY NFkB inh
CNC(=O)CSc1nc2cc(S(=O)(=O)Nc3ccccc3OC)ccc2o1,39,1,6,-1,-1,15
CC1CC2C(C(O)CC3(C)C2CCC3(O)C(=O)CO)C2(C)C=CC(=O)C=C12 (centres undefined),-22,11,-22,76*,17,10
O=C1[C@@H]2C(c3cccnc3)=NO[C@@H]2C(=O)N1c1ccc2ccccc2c1,11,6,7,-5,6,25
Cc1oc(-c2ccccc2)nc1C(=O)O,-1,-1,1,7,10,-10
CC1CCN(Cc2c(C(=O)N/N=C/c3cc(Cl)ccc3O)nnn2-c2nonc2N)CC1,-22,-11,76*,33,8,15
Cc1c(C(=O)N2CCOCC2)sc2nc(-c3ccccc3)cn12,-4,-2,-194,-7,-168,-43
Cc1noc2ncnc(N3CCCC3)c12,21,0,8,-6,12,12
O=C(Nc1cccc(NC(=O)c2cccnc2)c1)c1ccccc1,-17,-2,-1,7,-8,-1
COc1ccc(CC2(CO)CCN(S(=O)(=O)c3cccc4cccnc34)CC2)cc1,56*,-22,-37,17,-4,14
CC(C)Nc1nc(Cl)nc(N(C#N)CN2C(=O)c3ccccc3C2=O)n1,16,0,95*,0,-11,5
C=CCn1c(NCCc2ccccc2)nc2c1c(=O)n(C)c(=O)n2C,46,-5,13,7,24,38
CCCCN1C(C)=CC(=C2C(=O)c3ccccc3C2=O)C=C1C,53*,-23,-41,7,-55,60*
Oc1ccc2sc(-c3ccccc3O)c(-c3ccc(OCCN4CCCCC4)cc3)c2c1,-25,nt,nt,nt,-3,7
COC(=O)c1ccc2nc(-c3cccc(Br)c3)c(Cc3ccsc3)n2c1,-19,-13,-97,12,-39,-28
CCCCCn1c(=O)[nH]c2cc(C(=O)N3CCN(c4ccc(C(C)=O)cc4)CC3)ccc2c1=O,32,0,8,-2,-2,27
CCCc1n[nH]c2c1/C(=N/O)CC(c1ccccc1)C2 (centres undefined),8,-6,-16,2,-34,-13
Cc1nn(Cc2ccc(Br)cc2)c(C)c1NC(=O)c1nn(C)cc1Cl,0,-1,6,2,9,9
Cc1cc(NC(=O)c2ccccc2)nc2c1c(=O)oc1ccccc12,5,4,15,-45,-13,-14
COc1cc(OC)c(OC)cc1/C=N/Nc1ncnc2c1[nH]c1ccccc12,38,-29,89*,30,5,11
Cc1nc(S(=O)(=O)Nc2ccc3c(c2)OCCO3)cn1C,8,-12,-2,3,5,11
COc1cc(CNc2ncnc3c2ncn3[C@H]2CN(Cc3ccc(-c4ccccc4)cc3)C[C@@H](CO)O2)cc(OC)c1OC,69*,-10,32,4,-43,45
Cc1ccc(Nc2nc(N)nc(CSc3nc4ccccc4s3)n2)cc1,83*,-33,-37,5,-270,44
Cc1cccc(/C=N/NC(=O)c2ccc3c(c2)OCCO3)c1O,74*,-28,1,-10,-38,29
CS(=O)(=O)NCCCCCCNS(C)(=O)=O,-13,-6,-2,9,18,7
CC(C)c1ccc(/C=N/NC(=O)c2ccccn2)cc1,77*,-41,-39,-7,-71,46
SMILES,TWEAK Fn14 block,KKLEB tox,Peg3 prom inh,CF NFkB inh,HIF-2a inh,TROY NFkB inh
CC1(C)c2[nH]c3ccccc3c2C[C@@H]2C(=O)N(Cc3ccc(F)cc3)C(=O)N21,25,-12,62*,6,4,12
COc1cc(C(c2c(O)cc(C)[nH]c2=O)c2c(O)cc(C)[nH]c2=O)ccc1O,7,8,-2,-16,9,-17
O=C(CN1C(=O)CSc2ccc(S(=O)(=O)N3CCOCC3)cc21)NCCc1ccccc1,97*,1,0,22,2,-1
Clc1cccc(Cc2c(-c3ccco3)nc3ccc(Br)cn23)c1,46,-4,-8,43,24,6
COc1ccccc1CCC(=O)Nc1nc2ccccc2[nH]1,50*,1,-152,-19,-208,-49
CCOc1ccc(Nc2nc3ccccc3n3cnnc23)cc1,87*,7,-33,-24,-57,-7
CCOc1ccc(CNc2ccc(N3CCN(Cc4ccccc4)CC3)cc2)cc1,24,-4,30,6,15,12
CC(C)CCn1c(N)c(S(=O)(=O)c2cccs2)c2nc3ccccc3nc21,90*,16,28,-19,4,86*
CCN(C(=O)c1c(-c2ccccc2)noc1C)c1ccccc1,-5,-1,17,3,27,-8
CN(C(=O)COC(=O)c1ccc(C(C)(C)C)cc1)C1CCS(=O)(=O)C1 (centres undefined),11,13,-10,-12,2,-14
O=C(CSc1nnc(-c2ccncc2)n1CC1CCCO1)Nc1cccc(O)c1 (centres undefined),-3,0,24,7,17,3
Cc1ccc(-c2nc3ccccc3[nH]2)cc1NC(=O)c1sc2cc(Cl)ccc2c1Cl,-57,2,83*,-19,-76,-13
Cc1ccc(NC(N)=S)cc1C,-1,-3,3,-9,4,15
Cc1ccccc1CC1(CO)CCCN(C(=O)CCN2CCCO2)C1 (centres undefined),-12,0,-76,-5,-101,1
CCCCCCc1cc2cc(C(=O)NCc3ccccc3)c(=N)oc2cc1O,-17,-1,22,34,4,48
COc1ccccc1/C=C/C(=O)c1cc(Br)ccc1OC(=O)c1ccco1,41,-15,19,11,87*,43
NC(=NC1CCCCC1)NS(=O)(=O)c1ccccc1,10,5,-4,-9,-2,-5
Cc1ccc(-c2cnc3c(Cl)c(C)nn3c2)cc1,75*,-4,-54,-10,-123,10
O=C(Nc1ccc(Cl)cn1)C1CCCN(c2ncnc3c2nc2n3CCCCC2)C1 (centres undefined),14,9,56*,-8,12,11
COc1ccc(OC)c(-c2cc(C(=O)N/N=C/c3ccc(F)cc3)c3ccccc3n2)c1,1,10,18,2,20,-10
COc1ccc(/C=C2/SC(=O)N(CCC(=O)Nc3ccccc3C(=O)O)C2=S)cc1,24,26,-10,-2,57*,22
Cc1cc(C)c2c(N)c(C(=O)c3ccc(Cl)cc3Cl)sc2n1,52*,7,-1,49,8,30
